From PubChem BioAssay

Columns and labels:
[1] = system: Human papillomavirus type 1a protein E7 (residues 44-93); assay: small molecules binding HPV E7 44-93 – biochemical, small-molecule microarray, residues 44-93, 635 nm fluorescence, primary screen (AID 1108); settings: fluorescence 635 nm, higher = more signal;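 also: E7 fragment applied at 1 µg/mL in TBST for 1 h at 4 C; score combines spot fluorescence with its signal to noise ratio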
[2] = hepatitis C replication reporter changes, two-sided – Huh7 cells, luciferase reporter, HCV replication inhibitor project, primary screen (AID 1109); settings: Huh7 HCV replicon luciferase reporter, 48 h; higher = more signal;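 also: huh7 hepatoma cells harbouring a luciferase neomycin HCV replicon reporter; luciferase luminescence as measure of HCV replicon replication; test concentration not given here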
[3] = biological target: Left-right determination factor 2 (Homo sapiens) (UniProt O00292); assay: small molecules binding LEFTY2 protein – biochemical, small-molecule microarray, 635 nm fluorescence scan, primary screen (AID 1110); settings: higher = more signal
[4] = biological target: Calmodulin-1 (Homo sapiens) (UniProt P0DP23); assay: small molecules binding calmodulin-1 with EGTA – biochemical, small-molecule microarray, Cy5-labelled CALM1, profiling panel (AID 1111); settings: Cy5-CALM1 binding fluorescence, higher = more signal;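 also: labelled calmodulin applied in Tris saline Tween buffer holding calcium plus EGTA and DTT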
[5] = biological target: Calmodulin-1 (Homo sapiens) (UniProt P0DP23); assay: small molecules binding Ca-loaded calmodulin-1 – biochemical, small-molecule microarray, Cy5-labelled CALM1, plus calcium, artefact control for SMM control-protein annotation, profiling panel (AID 1112); settings: Cy5-CALM1 binding fluorescence, higher = more signal;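 also: score merges spot fluorescence with signal to noise from triplicate slides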
[6] = probe aWnt5a binding to arrayed compounds – biochemical, biotinylated probe, 635/667 nm fluorescence, primary screen (AID 1113); settings: small-molecule microarray, higher = more signal;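 also: score merges 667 nm fluorescence intensity with signal-to-noise per printed feature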
[7] = probe aShh binding to arrayed compounds – biochemical, biotinylated probe, 635/667 nm fluorescence, primary screen (AID 1114); settings: small-molecule microarray, higher = more signal;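 also: probe is biotin-labelled aShh protein from a stem cell growth factor screen; measures binding of labelled protein to compounds printed on the slide; score merges feature fluorescence at 667 nm with signal-to-noise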
[8] = probe aNog binding to arrayed compounds – biochemical, biotinylated probe, 635/667 nm fluorescence, primary screen (AID 1115); settings: small-molecule microarray, higher = more signal;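 also: probe is biotinylated aNog protein used at 0.15 µg/mL for 1 h at 4 C; z-score combines 667 nm fluorescence of each spot with its signal to noise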
[9] = biological target: Torsin-1A-interacting protein 1 (Homo sapiens) (UniProt Q5JTV8); assay: compound microarray binding of lysate hLAP1 – cell lysate, small-molecule microarray, COS7 lysate, 635/667 nm fluorescence, primary screen (AID 1116); settings: 635 nm fluorescence, higher = more signal
[10] = biological target: Alpha-bungarotoxin (Bungarus multicinctus) (UniProt P60615); assay: compounds binding labelled alpha-BTX control protein – biochemical, small-molecule microarray, Alexa647 label, 635/667 nm fluorescence, artefact control for SMM control protein annotation, profiling panel (AID 1117); settings: alpha-BTX-A647 binding fluorescence, higher = more signal
Chain of Alpha-bungarotoxin (Bungarus multicinctus) (P60615 whole entry, looked up): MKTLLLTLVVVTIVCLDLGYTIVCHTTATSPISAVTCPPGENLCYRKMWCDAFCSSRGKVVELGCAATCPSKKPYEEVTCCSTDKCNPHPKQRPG

Chain of Left-right determination factor 2 (Homo sapiens) (O00292 whole entry, looked up): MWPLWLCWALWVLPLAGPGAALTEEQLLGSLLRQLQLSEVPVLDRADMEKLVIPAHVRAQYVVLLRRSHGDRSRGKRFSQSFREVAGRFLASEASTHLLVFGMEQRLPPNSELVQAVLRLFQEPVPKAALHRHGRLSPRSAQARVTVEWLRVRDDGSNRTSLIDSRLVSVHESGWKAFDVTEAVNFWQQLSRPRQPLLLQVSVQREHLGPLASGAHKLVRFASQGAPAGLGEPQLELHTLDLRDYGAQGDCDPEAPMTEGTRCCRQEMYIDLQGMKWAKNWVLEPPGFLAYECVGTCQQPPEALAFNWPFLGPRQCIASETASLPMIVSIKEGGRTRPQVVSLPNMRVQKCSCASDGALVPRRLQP
Chain of Torsin-1A-interacting protein 1 (Homo sapiens) (Q5JTV8 whole entry, looked up): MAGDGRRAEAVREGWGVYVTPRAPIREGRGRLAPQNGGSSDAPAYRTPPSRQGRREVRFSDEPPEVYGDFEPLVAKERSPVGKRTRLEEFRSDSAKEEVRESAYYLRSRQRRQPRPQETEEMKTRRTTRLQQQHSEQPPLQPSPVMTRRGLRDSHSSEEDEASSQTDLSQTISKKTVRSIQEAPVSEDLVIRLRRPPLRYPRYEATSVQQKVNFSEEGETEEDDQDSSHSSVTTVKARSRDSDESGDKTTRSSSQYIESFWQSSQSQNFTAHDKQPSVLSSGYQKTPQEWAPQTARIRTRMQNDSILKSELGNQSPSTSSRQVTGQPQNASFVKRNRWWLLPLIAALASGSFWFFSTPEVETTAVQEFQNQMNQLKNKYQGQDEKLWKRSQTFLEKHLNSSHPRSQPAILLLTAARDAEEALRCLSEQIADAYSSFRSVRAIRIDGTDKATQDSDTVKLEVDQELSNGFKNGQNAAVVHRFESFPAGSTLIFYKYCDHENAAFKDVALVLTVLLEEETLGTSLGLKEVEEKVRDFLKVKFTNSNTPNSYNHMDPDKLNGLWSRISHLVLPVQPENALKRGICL

SMILES: C[C@@]1([C@@H](NC(=O)c2cccs2)c2ccc(-c3ccccc3)cc2)C[C@H]1C1CCCCC1
- composite z-score [1]: -0.309
- z-score [2]: -1.47
- composite z-score [3]: -0.919
- composite z-score [4]: 0.645
- composite z-score [5]: 0.111
- composite z-score [6]: -0.302
- composite z-score [7]: -0.478
- composite z-score [8]: 0.356
- composite z-score [9]: 0.0643
- composite z-score [10]: -0.344

SMILES: COCCCNC(=O)[C@]1(Cc2ccccc2CN=[N+]=[N-])N=C(c2ccc(OCCCO)cc2)O[C@@H]1c1ccccc1CN=[N+]=[N-]
- composite z-score [1]: -0.113
- z-score [2]: -2.54
- composite z-score [3]: 0.0705
- composite z-score [4]: 1.85
- composite z-score [5]: 0.945
- composite z-score [6]: 0.19
- composite z-score [7]: 0.417
- composite z-score [8]: 1.92
- composite z-score [9]: 2.09
- composite z-score [10]: 1.3

SMILES: C=C(COC)/C(=C/C[C@@H](OC(=O)c1ccncc1)c1cccc(OCCO)c1)c1cc(C(=O)OC)ccc1OC
- composite z-score [1]: 0.755
- z-score [2]: -4.4
- composite z-score [3]: 0.872
- composite z-score [4]: -0.134
- composite z-score [5]: -0.698
- composite z-score [6]: 0.115
- composite z-score [7]: 0.0048
- composite z-score [8]: -0.483
- composite z-score [9]: 0.567
- composite z-score [10]: 0.243

SMILES: COCCOC(=O)N1C(=O)[C@@]2(c3cc(C#Cc4ccc(OC)cc4)ccc31)[C@H](c1ccc(OCCO)cc1)N1[C@H](c3ccccc3)[C@H](c3ccccc3)OC(=O)[C@H]1[C@@H]2C(N)=O
- composite z-score [1]: 1.32
- z-score [2]: -2.33
- composite z-score [3]: 0.701
- composite z-score [4]: 2.09
- composite z-score [5]: 0.451
- composite z-score [6]: -0.0792
- composite z-score [7]: 0.296
- composite z-score [8]: 0.683
- composite z-score [9]: 1.36
- composite z-score [10]: 2.23

SMILES: COC(=O)C(CC#Cc1ccc2c(c1)[C@]1(C(=O)N2)[C@H](C(=O)N2CCc3cc(OC)c(OC)cc3C2)[C@H]2C(=O)O[C@H](c3ccccc3)[C@H](c3ccccc3)N2[C@@H]1c1ccc(O)cc1)C(=O)OC
- composite z-score [1]: 1.27
- z-score [2]: -1.06
- composite z-score [3]: 1.35
- composite z-score [4]: 1.35
- composite z-score [5]: 0.537
- composite z-score [6]: -0.0303
- composite z-score [7]: 0.529
- composite z-score [8]: -0.491
- composite z-score [9]: 0.908
- composite z-score [10]: 1.12

SMILES: CN1C(=O)C2C=CC(C(O)c3cccc4ccccc34)N(NC(=O)OC(C)(C)C)C2C1=O (stereo not given)
- composite z-score [1]: 1.28
- z-score [2]: -0.602
- composite z-score [3]: -0.22
- composite z-score [4]: 2.49
- composite z-score [5]: 1.43
- composite z-score [6]: -0.0512
- composite z-score [7]: -0.0813
- composite z-score [8]: -0.125
- composite z-score [9]: 2.66
- composite z-score [10]: 1.19

SMILES: CN(C)CCCC[C@@H]1NC(=O)[C@H]2C[C@@H](C(=O)NCCCCCCNC(=O)CS)[C@@H](c3ccc(O)cc3)N2C1=O
- composite z-score [1]: 1.3
- z-score [2]: 0.344
- composite z-score [3]: -0.603
- composite z-score [4]: -0.445
- composite z-score [5]: -0.107
- composite z-score [6]: -0.221
- composite z-score [7]: 0.194
- composite z-score [8]: -0.541
- composite z-score [9]: 2.53
- composite z-score [10]: -0.945

SMILES: CC1(C)[C@@H]2CC(C(O)C3C=CC4C(=O)N(c5ccccc5)C(=O)C4N3Nc3ccccc3F)=C[C@@H]1C2 (stereo not given in full)
- composite z-score [1]: 1.4
- z-score [2]: -3.15
- composite z-score [3]: 0.501
- composite z-score [4]: 1.18
- composite z-score [5]: -0.229
- composite z-score [6]: 0.164
- composite z-score [7]: 0.0639
- composite z-score [8]: -0.256
- composite z-score [9]: 1.34
- composite z-score [10]: 1.12

SMILES: O=C1OCCC=C[C@H]2OC34C=CCN(Cn5nnc6ccccc65)C(=O)[C@H]3N(CCCCCO)C(=O)[C@@H]4C12 (stereo not given in full)
- composite z-score [1]: -0.473
- z-score [2]: 0.204
- composite z-score [3]: -0.511
- composite z-score [4]: -0.212
- composite z-score [5]: 0.106
- composite z-score [6]: -0.101
- composite z-score [7]: -0.0769
- composite z-score [8]: 0.0599
- composite z-score [9]: -1.1
- composite z-score [10]: -1.09

SMILES: O=C1O[C@H](c2ccccc2)[C@H](c2ccccc2)N2[C@H]1[C@@H](C(=O)N1CCN(c3ncccn3)CC1)[C@]1(C(=O)Nc3ccc(C#CCCO)cc31)[C@H]2c1ccc(OCCO)cc1
- composite z-score [1]: 1.41
- z-score [2]: -1.35
- composite z-score [3]: 1.35
- composite z-score [4]: 1.23
- composite z-score [5]: -0.188
- composite z-score [6]: 0.0614
- composite z-score [7]: 0.0141
- composite z-score [8]: 0.242
- composite z-score [9]: 1.53
- composite z-score [10]: 0.554

SMILES: O=C1O[C@H](c2ccccc2)[C@H](c2ccccc2)N2[C@H]1[C@@H](C(=O)N1CCN(c3ncccn3)CC1)[C@]1(C(=O)Nc3ccc(C#CCCO)cc31)[C@H]2c1ccccc1OCCO
- composite z-score [1]: 1.02
- z-score [2]: -1.49
- composite z-score [3]: 0.708
- composite z-score [4]: 1.46
- composite z-score [5]: 0.12
- composite z-score [6]: -0.091
- composite z-score [7]: 0.126
- composite z-score [8]: 0.576
- composite z-score [9]: 0.453
- composite z-score [10]: 1.77

SMILES: CN(C)CCCNC(=O)[C@@]1(Cc2ccccc2I)c2ccccc2C(=O)N(Cc2ccccc2Cl)[C@H]1c1ccc(CO)cc1
- composite z-score [1]: -0.93
- z-score [2]: -3.47
- composite z-score [3]: -1.3
- composite z-score [4]: 1.48
- composite z-score [5]: 0.775
- composite z-score [6]: 0.157
- composite z-score [7]: -0.12
- composite z-score [8]: -0.784
- composite z-score [9]: 0.461
- composite z-score [10]: 1.27

SMILES: C=CCC(OC(C)=O)[C@@H]1[C@@H](N(Cc2ccc(-c3ccccc3)cc2)C(=O)Cc2ccc(OC)cc2)c2cc(OCCCO)ccc2N1C(=O)c1ccc(-c2ccccc2)cc1 (stereo not given in full)
- composite z-score [1]: -0.354
- z-score [2]: 0.257
- composite z-score [3]: 0.265
- composite z-score [4]: 0.36
- composite z-score [5]: 0.807
- composite z-score [6]: -0.0718
- composite z-score [7]: -0.229
- composite z-score [8]: -0.174
- composite z-score [9]: 0.609
- composite z-score [10]: 0.544

SMILES: NC(=O)[C@@H]1[C@H]2C(=O)O[C@H](c3ccccc3)[C@H](c3ccccc3)N2[C@H](c2ccccc2OCCO)[C@@]12C(=O)Nc1ccc(C#CCCO)cc12
- composite z-score [1]: 0.42
- z-score [2]: -1.02
- composite z-score [3]: -0.388
- composite z-score [4]: 0.613
- composite z-score [5]: 0.154
- composite z-score [6]: -0.226
- composite z-score [7]: -0.221
- composite z-score [8]: -0.139
- composite z-score [9]: 0.0571
- composite z-score [10]: 1.18

SMILES: Cc1cc(C)c(C(O)C2C=CC3C(=O)N(c4ccccc4)C(=O)C3N2Nc2ccc([N+](=O)[O-])cc2)c(C)c1 (stereo not given)
- composite z-score [1]: 1.44
- z-score [2]: 0.49
- composite z-score [3]: 0.38
- composite z-score [4]: 1.84
- composite z-score [5]: 0.469
- composite z-score [6]: -0.131
- composite z-score [7]: 0.0328
- composite z-score [8]: 1.21
- composite z-score [9]: 1.29
- composite z-score [10]: 2.19

SMILES: CC(C)C[C@@H]1NC(=O)[C@@]23C(=O)N[C@@H](Cc4ccccc4)C2[C@H](C)[C@@]2(C)O[C@H]2C3/C=C/C/C=C\CNC(=O)[C@@H]2CCCN2C1=O (stereo not given in full)
- composite z-score [1]: -0.282
- z-score [2]: -0.972
- composite z-score [3]: 0.283
- composite z-score [4]: -0.749
- composite z-score [5]: -0.721
- composite z-score [6]: -0.124
- composite z-score [7]: -0.138
- composite z-score [8]: -0.219
- composite z-score [9]: -0.22
- composite z-score [10]: -0.442
